Experiment [1] addresses Oxysterols receptor LXR-beta (Homo sapiens) (UniProt P55055). Put plainly: ATG_LXRb_TRANS: Attagene TRANS-FACTORIAL HepG2 Assay for human Liver X Receptor beta (LXRb) (AID 2282981; active = hit-call score of the fitted dose curve at least 0.9, where 1 is the maximum). Particulars: HepG2 Attagene TRANS GAL4-LXRb reporter, mRNA. The procedure, abridged:
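Transient transfection HepG2 (multiplexed RTUs, GAL4-UAS); NR-Gal4 chimera; 24 h exposure; RNA → RT-PCR → 6-FAM primer extension → HpaI → CE; increase vs DMSO.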

In experiment [2] the target is Hepatocyte nuclear factor 4-alpha (Homo sapiens) (UniProt P41235). Description: ATG_HNF4a_TRANS: Attagene TRANS-FACTORIAL HepG2 Assay for human Hepatocyte Nuclear Factor 4 alpha (HNF4a) (AID 2282982; active = hit-call score of the fitted dose curve at least 0.9, where 1 is the maximum). Particulars: HepG2 HNF4a transactivation reporter, mRNA readout. The method, boiled down: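 Readout is fluorescent reporter-transcript fragments resolved by capillary electrophoresis after RT-PCR from HepG2 cells dosed for 24 h. Cells carried transfected GAL4-UAS reporter constructs measuring exogenous NR-GAL4 chimera activity; DMSO served as baseline.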

Experiment [3] can be described thus: ATG_M_06_TRANS: Attagene TRANS-FACTORIAL HepG2 Assay for M06 Transcription Factor (Internal Marker) (AID 2282983; active = hit-call score of the fitted dose curve at least 0.9, where 1 is the maximum;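 also: reporter transcript level by RT-PCR then capillary electrophoresis fluorescence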). As to conditions: HepG2 Attagene TRANS M06 internal marker reporter. The procedure, abridged: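 Measured by capillary electrophoresis of fluorescently labelled RT-PCR products, this endpoint reflects reporter mRNA in HepG2 cells harbouring exogenous NR-GAL4 reporter constructs after 24 h exposure, with DMSO as baseline.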

The target of experiment [4] is human Retinoid X Receptor beta (RXRb), RXRB (gene 6257) (UniProt P28702). Description: ATG_RXRb_TRANS: Attagene TRANS-FACTORIAL HepG2 Assay for human Retinoid X Receptor beta (RXRb) (AID 2283013; active = hit-call score of the fitted dose curve at least 0.9, where 1 is the maximum). The method, boiled down: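 HepG2 cells were transiently transfected with multiplexed GAL4-UAS reporters and a chimeric RXRb-Gal4 construct, then exposed for 24 h. Reporter mRNA was quantified by RT-PCR, FAM labeling, HpaI digestion and capillary electrophoresis; gain of signal was scored against DMSO.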

Experiment [5] is described as follows: ATG_GAL4_TRANS: Attagene TRANS-FACTORIAL HepG2 Assay for GAL4 (Internal Marker) (AID 2282976; active = hit-call score of the fitted dose curve at least 0.9, where 1 is the maximum). Particulars: HepG2 Attagene TRANS GAL4 internal marker reporter. The method, boiled down:
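Fluorescence from capillary electrophoresis of labelled RT-PCR products quantifies reporter mRNA induction after 24 h dosing of HepG2 cells carrying transfected GAL4-UAS reporter transcription units. Vehicle DMSO serves as baseline.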

Experiment [6] in a line: BSK_3C_Proliferation: Cell Proliferation Assessment in the BioMAP Diversity Plus: 3C Assay (AID 2283006).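 As to AC50: potency may reflect either rise or fall in cell number versus DMSO.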 Particulars: primary human endothelial cells (HUVEC). The procedure, abridged:
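Subconfluent HUVEC (3C system) cultured with chemical; relative cell number read at 48 h by sulforhodamine B total-protein staining (0.1% SRB after 10% TCA fixation, 560 nm). Bidirectional fit relative to DMSO.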

Read-out in experiment [7]: Plasminogen activator inhibitor-1 (PAI1), SERPINE1 (gene 5054)
Description: BSK_KF3CT_PAI1: BioMAP Diversity Plus: KF3CT Assay for Plasminogen activator inhibitor-1 (PAI1) Biomarker Activity (AID 2284252). As to conditions: primary human keratinocytes with fibroblasts. The method, boiled down: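 Human keratinocyte/foreskin fibroblast co-culture dosed for 24 h; PAI-1 measured by ELISA, fitted in positive direction against DMSO baseline. Parallel SRB total-protein staining (0.1% SRB, 560 nm) assesses overt cytotoxicity.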

Read-out in experiment [8]: Intercellular Adhesion Molecule 1 (ICAM1), ICAM1 (gene 3383)
Description: BSK_BE3C_ICAM1: BioMAP Diversity Plus: BE3C Assay for Intercellular Adhesion Molecule 1 (ICAM1) Biomarker Activity (AID 2284278).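 Also: cell-surface ICAM-1 protein level quantified by ELISA.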 As to conditions: primary human bronchial epithelial cells. The procedure, abridged:
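Primary human bronchial epithelial cells in BE3C system, 24 h after chemical dosing; cell-surface ICAM-1 measured by ELISA relative to DMSO. Parallel SRB staining (0.1% SRB after 10% TCA fixation, read at 560 nm) assessed cytotoxicity.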

Read-out in experiment [9]: Interferon-inducible T-cell alpha chemoattractant (ITAC), CXCL11 (gene 6373)
Put plainly: BSK_BE3C_ITAC: BioMAP Diversity Plus: BE3C Assay for Interferon-inducible T-cell alpha chemoattractant (ITAC) Biomarker Activity (AID 2284279). As to conditions: primary human bronchial epithelial cells. The procedure, abridged: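 BE3C cells (human primary bronchial epithelium), 24 h compound exposure, I-TAC by ELISA, DMSO = negative control/baseline, positive fitting direction.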

Read-out in experiment [10]: Interleukin-8 (IL8), CXCL8 (gene 3576)
Description: BSK_BE3C_IL8: BioMAP Diversity Plus: BE3C Assay for Interleukin-8 (IL8) Biomarker Activity (AID 2284280). As to conditions: primary human bronchial epithelial cells. The procedure, abridged:
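IL-8 signal gain, normalised to DMSO vehicle, was scored after a 24 h chemical exposure of primary human bronchial epithelial cells, with detection by ELISA.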

Read-out in experiment [11]: Epidermal growth factor receptor (EGFR), EGFR (gene 1956)
Put plainly: BSK_BE3C_EGFR: BioMAP Diversity Plus: BE3C Assay for Epidermal growth factor receptor (EGFR) Biomarker Activity (AID 2284281). As to conditions: primary human bronchial epithelial cells. The method, boiled down: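 Compound is added to human bronchial epithelial cells, cells incubate 24 h, then EGFR is detected by ELISA. Values reflect positive-direction fitting relative to DMSO.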

Read-out in another experiment: KRT18 (gene 3875)
Description: BSK_BE3C_Keratin818: BioMAP Diversity Plus: BE3C Assay for Keratin 818 Biomarker Activity (AID 2284282). As to conditions: primary human bronchial epithelial cells. The procedure, abridged: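 Primary human bronchial epithelial cells treated 24 h; Keratin 8/18 quantified by ELISA, fit relative to DMSO. Cytotoxicity tracked in parallel cultures by sulforhodamine B total-protein staining.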

Read-out in experiment [12]: Matrix Metallopeptidase 9 (MMP9), MMP9 (gene 4318)
Description: BSK_BE3C_MMP9: BioMAP Diversity Plus: BE3C Assay for Matrix Metallopeptidase 9 (MMP9) Biomarker Activity (AID 2284283). As to conditions: primary human bronchial epithelial cells. The procedure, abridged: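 Cells were dosed, incubated 24 h, then assayed for MMP-9 by ELISA; activity was fitted upward against DMSO. The system used human lung primary bronchial epithelial cells, with SRB total-protein staining run alongside for cytotoxicity.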

Read-out in experiment [13]: Plasminogen activator inhibitor-1 (PAI1), SERPINE1 (gene 5054)
Put plainly: BSK_CASM3C_PAI1: BioMAP Diversity Plus: CASM3C Assay for Plasminogen activator inhibitor-1 (PAI1) Biomarker Activity (AID 2284284).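 Also: PAI-1 protein level measured by ELISA 24 h after dosing.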 Particulars: primary human coronary artery smooth muscle cells.

Read-out in experiment [14]: TIMP metallopeptidase inhibitor 2 (TIMP2), TIMP2 (gene 7077)
Description: BSK_hDFCGF_TIMP2: BioMAP Diversity Plus: hDFCGF Assay for TIMP metallopeptidase inhibitor 2 (TIMP2) Biomarker Activity (AID 2284289). Particulars: primary human foreskin fibroblasts. The procedure, abridged: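 Primary human foreskin fibroblasts in the hDFCGF system, dosed for 24 h; TIMP-2 level measured by ELISA, fitted in the positive direction against DMSO; cytotoxicity checked in parallel by sulforhodamine B total protein staining.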

Read-out in another experiment: CD69, CD69 (gene 969)
Put plainly: BSK_LPS_CD69: BioMAP Diversity Plus: LPS Assay for CD69 Biomarker Activity (AID 2284303). Particulars: primary human HUVEC with PBMC. The procedure, abridged:
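Human umbilical vein endothelial cells co-cultured with PBMC under LPS stimulation, chemical exposure 24 h; cell-surface CD69 measured by ELISA and fitted in the positive direction versus DMSO.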

Experiment [15] can be described thus: CCTE_Shafer_MEA_acute_spike_number: CCTE's Neural Acute Assay for Total Number of Spikes, Shafer Lab (AID 2284008).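 As to AC50: curve fitted for decrease in spike count so AC50 reflects inhibitors.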 The method, boiled down:
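Cortical neurons from rat, matured to DIV 13 or 15 on microelectrode arrays, are recorded at 37 C before and during 40-min exposure to 0.03-40 uM compound. Wells need >/= 10 active electrodes.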

A short description of experiment [16]: CCTE_Shafer_MEA_acute_firing_rate_mean: CCTE's Neural Acute Assay for Mean Firing Rate, Shafer Lab (AID 2284009).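 Also: analyzed for loss of signal so actives lower firing rate relative to DMSO.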 The method, boiled down:
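Percent change in well-mean firing rate was derived from extracellular spikes detected at 8x rms noise (300-5000 Hz band-pass) before and after a 40-min compound exposure. Cultures were primary rat cortical neurons, tested at 0.03-40 uM.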

Experiment [17] in a line: CCTE_Shafer_MEA_acute_burst_number: CCTE's Neural Acute Assay for Single-Electrode Bursts, Shafer Lab (AID 2284013). The method, boiled down: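 Spontaneous network activity of primary rat cortical neurons was recorded extracellularly on microelectrode arrays at 37 C, with 40-min periods before and during exposure to 0.03-40 uM compound on DIV 13 or 15.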
Experiment [18] in a line: CCTE_Shafer_MEA_acute_per_burst_spike_number_mean: CCTE's Neural Acute Assay for Average Number of Spikes Per Burst, Shafer Lab (AID 2284015).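 Also: hits are decreases in mean spikes per burst versus baseline.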 The method, boiled down: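 Read-out: percent change in mean spikes per burst, each well's post-exposure 40-min recording versus its own 40-min baseline. Rat cortical cultures, DIV 13 or 15, compounds 0.03-40 uM; DMSO is negative control, loss-of-signal fitting.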

Several values for one entry are separate records, joined by “and”; a condition that tells them apart may be missing. Identical values can stand only once. Records with an inconclusive call do not appear. Activity calls are given as the source filed them. The calls were made as follows, unless noted: active = hit-call score of the fitted dose curve at least 0.9, where 1 is the maximum; inactive = score below 0.9.

Sequence of human Retinoid X Receptor beta (RXRb), RXRB (gene 6257) (P28702 whole entry, looked up, the tested form may be a part): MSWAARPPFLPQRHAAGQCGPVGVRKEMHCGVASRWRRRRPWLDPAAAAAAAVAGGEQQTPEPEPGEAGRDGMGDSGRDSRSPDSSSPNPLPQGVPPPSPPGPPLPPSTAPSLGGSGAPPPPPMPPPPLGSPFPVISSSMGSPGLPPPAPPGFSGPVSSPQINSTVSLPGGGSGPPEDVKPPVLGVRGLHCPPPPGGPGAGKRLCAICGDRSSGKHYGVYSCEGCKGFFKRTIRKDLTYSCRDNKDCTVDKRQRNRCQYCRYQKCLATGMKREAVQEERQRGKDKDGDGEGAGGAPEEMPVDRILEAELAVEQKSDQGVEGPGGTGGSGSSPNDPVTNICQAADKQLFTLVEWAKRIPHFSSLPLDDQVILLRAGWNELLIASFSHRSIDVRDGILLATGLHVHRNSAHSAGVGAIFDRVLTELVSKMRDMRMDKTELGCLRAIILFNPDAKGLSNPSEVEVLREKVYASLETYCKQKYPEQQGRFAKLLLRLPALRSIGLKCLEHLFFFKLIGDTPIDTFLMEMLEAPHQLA
Sequence of Oxysterols receptor LXR-beta (Homo sapiens) (P55055 whole entry, looked up, the tested form may be a part): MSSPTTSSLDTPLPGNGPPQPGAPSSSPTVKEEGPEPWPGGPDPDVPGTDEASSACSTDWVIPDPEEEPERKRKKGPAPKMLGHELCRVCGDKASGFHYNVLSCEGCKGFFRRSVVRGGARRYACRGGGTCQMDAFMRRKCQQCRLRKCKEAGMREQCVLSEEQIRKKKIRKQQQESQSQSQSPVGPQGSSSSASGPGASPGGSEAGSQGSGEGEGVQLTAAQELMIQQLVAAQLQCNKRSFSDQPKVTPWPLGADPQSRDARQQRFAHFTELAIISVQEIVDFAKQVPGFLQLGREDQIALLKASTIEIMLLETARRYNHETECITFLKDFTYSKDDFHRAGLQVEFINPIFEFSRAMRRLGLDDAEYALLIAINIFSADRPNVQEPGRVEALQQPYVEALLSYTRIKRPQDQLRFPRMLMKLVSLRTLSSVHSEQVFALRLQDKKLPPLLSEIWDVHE
Sequence of Hepatocyte nuclear factor 4-alpha (Homo sapiens) (P41235 whole entry, looked up, the tested form may be a part): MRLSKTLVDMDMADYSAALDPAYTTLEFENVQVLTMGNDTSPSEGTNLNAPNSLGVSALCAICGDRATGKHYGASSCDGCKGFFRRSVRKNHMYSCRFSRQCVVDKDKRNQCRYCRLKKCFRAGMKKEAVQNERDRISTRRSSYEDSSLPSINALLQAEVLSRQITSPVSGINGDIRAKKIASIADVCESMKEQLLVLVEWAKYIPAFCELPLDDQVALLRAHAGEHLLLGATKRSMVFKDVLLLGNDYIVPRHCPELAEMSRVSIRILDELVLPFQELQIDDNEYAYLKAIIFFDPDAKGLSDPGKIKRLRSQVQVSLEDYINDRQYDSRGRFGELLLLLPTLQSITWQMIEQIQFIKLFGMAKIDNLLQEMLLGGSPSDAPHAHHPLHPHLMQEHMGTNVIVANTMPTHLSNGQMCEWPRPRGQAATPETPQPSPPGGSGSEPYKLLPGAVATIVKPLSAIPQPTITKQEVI

Take `COc1cccc(OC)c1C(=O)O`: the outcome in [1], in experiment [2], in experiment [3] and in [4] was inactive.

As to `CCO[Si](OCC)(OCC)c1ccccc1`, the call in [5] and in experiment [4] was inactive.

`COc1c2occc2cc2ccc(=O)oc12`: the molecule was classed as inactive in experiment [5] and in [3]. In [4], the AC50 is 100 µM (active).

Turning to `COc1ccc2ccccc2c1`, the molecule was classed as inactive in experiment [5], in experiment [3] and in experiment [4].

On to `CC[N+](CC)(CC(=O)Nc1c(C)cccc1C)Cc1ccccc1`, for which the call in experiment [5] and in experiment [2] was inactive.

On to `CCCCC(CC)COC(=O)C=Cc1ccc(OC)cc1` (stereo not given), for which the AC50 in experiment [6] is 32.7 µM (active) and 27.1 µM (active); in [14], 3.97 µM (active) and 6.38 µM (active); in the experiment with CD69, CD69 (gene 969) it was 15.4 µM (active) and 23.4 µM (active). Also, the result (in [7]; in experiment [8]; in experiment [9]; in experiment [10]; in experiment [11]; with KRT18 (gene 3875)) was inactive. For the same molecule, the result in experiment [12] and in experiment [13] was inactive.

As to `C=CCOCC(CC)(CO)COCC=C`, the call in [1], in experiment [3] and in experiment [4] was inactive.

`C1CN(CCOCCN2CCOCC2)CCO1`: the result in experiment [6], in experiment [15], in experiment [16], in [17], in experiment [18] and in [7] was inactive. Moreover, the outcome (in experiment [8]; in experiment [9]; in experiment [10]; in experiment [11]; with KRT18 (gene 3875); in experiment [12]) was inactive. Also, the outcome in experiment [13] was “inactive”; in [14], “inactive”; with CD69, CD69 (gene 969), “inactive”.

Turning to `CC/C=C\CCO`, the molecule was called inactive in experiment [1], in experiment [2] and in [3].

Turning to `CNCCC(Oc1ccc(C(F)(F)F)cc1)c1ccccc1` (stereo not given), the AC50 in [15] is 877 nM (active); in experiment [16], 877 nM (active); in experiment [17] it was 693 nM (active). In experiment [18], the molecule was called inactive.

Values taken from PubChem BioAssay (EPA / NIEHS).
